The record followed here is ChEMBL document CHEMBL1157539, “Thousands of chemical starting points for antimalarial lead identification” (Nature, 2010).

Holding throughout (format): functional
Assay [1] concerns Plasmodium falciparum. Description: GSK_TCMDC: Inhibition of Plasmodium falciparum 3D7 in whole red blood cells, using parasite LDH activity as an index of growth. Test compounds present at 2uM.
Assay [2] concerns Plasmodium falciparum. The experiment in a line: GSK_TCMDC: Inhibition of Plasmodium falciparum Dd2 in whole red blood cells, using parasite LDH activity as an index of growth. Test compounds present at 2uM.
Another assay relates to HepG2. The experiment in a line: GSK_TCMDC: Percent inhibition of human HepG2 cell line. Test compounds present at 10uM.

Regarding `C[C@@H](CC1CCCCC1)OC(=O)N(C)[C@@H]1CCN(C#N)C1`, the Inhibition in the assay on Plasmodium falciparum [1] is reported as 95%; in the assay on Plasmodium falciparum [2], 96%; in the assay on HepG2, 5%.

For `Cc1c(F)cc(C(=O)NC2CC2)cc1-c1ccc2c(cnn2S(=O)(=O)c2cccs2)c1`, the results for the Inhibition in the assay on Plasmodium falciparum [1], in the assay on Plasmodium falciparum [2] and in the assay with HepG2 were 92%, 68% and 32%, respectively.

Consider `CCOc1ccccc1C(=O)Nc1cccc(-c2nc3ncccn3c2C)c1`, for which the Inhibition in the assay on Plasmodium falciparum [1] is given as 92%; in the assay with Plasmodium falciparum [2] it was 88%; with HepG2, 0%.

Consider `Cc1cc(O)nc(NC(=N)NOCc2ccccc2)n1`, for which the results for the Inhibition in the assay on Plasmodium falciparum [1], in the assay on Plasmodium falciparum [2] and in the assay on HepG2 were 100%, 1% and 0%, respectively.

As to `Cc1ccc2[nH]c(C)cc(=NN=CC=Cc3ccccc3)c2c1`, the Inhibition was found to be 92% in the assay on Plasmodium falciparum [1], 28% in the assay on Plasmodium falciparum [2] and 0% in the assay on HepG2.

Consider `CNCCNCc1ccc(-c2ccc(-c3nc4cc(C(F)(F)F)ccc4[nH]3)cc2)cc1.O=C(O)C(F)(F)F`, for which the Inhibition in the assay on Plasmodium falciparum [1] amounted to 99%; in the assay with Plasmodium falciparum [2], 92%; in the assay on HepG2 it was 28%.

For the compound `COc1cccc(NC(=O)NC2CCN(c3ccnc(Nc4ccc(F)cc4)n3)C2)c1` (stereo not given), the Inhibition in the assay with Plasmodium falciparum [1] came to 100%; with Plasmodium falciparum [2] it was 71%; with HepG2 it was 9%.

Regarding `O=C(O)C(F)(F)F.c1ccc(-c2ccc(CNCc3ccc(-c4cccc(-c5nc6ccccc6[nH]5)c4)cc3)s2)nc1`, the values for the Inhibition in the assay on Plasmodium falciparum [1], in the assay on Plasmodium falciparum [2] and with HepG2 were 98%, 80% and 48%, respectively.

In the case of `Cc1cc2c(cc1C(F)(F)F)N(C(=O)Nc1ccc(OCCN(C)C)c(C(F)(F)F)c1)CC2.Cl`, the Inhibition in the assay with Plasmodium falciparum [1] turned out to be 93%; in the assay on Plasmodium falciparum [2] it was 23%; in the assay with HepG2 it was 38%.

For the compound `O=C(Cc1c[nH]cn1)Nc1ccc(-c2ccc(-c3nc4cc(F)ccc4[nH]3)cc2)cc1`, the Inhibition in the assay with Plasmodium falciparum [1] is reported as 100%; in the assay with Plasmodium falciparum [2] it was 91%; in the assay with HepG2 it was 39%.

On to `COc1ccc2nc(C)cc(N/N=C/c3ccc([N+](=O)[O-])o3)c2c1`, for which the Inhibition in the assay with Plasmodium falciparum [1] was determined as 100%; with Plasmodium falciparum [2], 100%; in the assay on HepG2, 18%.

As for `Cc1cc2nc(-c3ccc(OCC(=O)NCc4cccc(C(F)(F)F)c4)cc3)[nH]c2cc1C`, the Inhibition is 94% with Plasmodium falciparum [1], 1% in the assay on Plasmodium falciparum [2] and 4% in the assay with HepG2.

For the compound `Fc1cc(Cl)ccc1Nc1ccnc2cc(-c3ccc(CNCCN4CCOCC4)o3)ccc12`, the Inhibition is 100% with Plasmodium falciparum [1], 100% with Plasmodium falciparum [2] and 13% in the assay with HepG2.

On to `CCC(CC)n1cc2c(ccc3nc(N)nc(N)c32)n1`, for which the Inhibition in the assay with Plasmodium falciparum [1] turned out to be 91%; in the assay on Plasmodium falciparum [2] it was 0%; in the assay with HepG2, 61%.

In the case of `CC(C)(C)OC(=O)Nc1cccc(-c2csc(NC(=N)N)n2)c1`, the Inhibition in the assay on Plasmodium falciparum [1] is on record as 97%; in the assay on Plasmodium falciparum [2], 83%; with HepG2, 4%.

Take `O=S(=O)(Nc1cccc(F)c1CNCc1ccccn1)c1ccc(Cl)c(Cl)c1`: the Inhibition with Plasmodium falciparum [1] is 92%; in the assay on Plasmodium falciparum [2] it was 34%; with HepG2, 45%.

As to `O=[N+]([O-])c1cccc(-c2nc(-c3ccc(Br)cc3)[nH]c2-c2ccc(Br)cc2)c1`, the figures for the Inhibition in the assay on Plasmodium falciparum [1], in the assay with Plasmodium falciparum [2] and in the assay on HepG2 were 99%, 44% and 6%, respectively.

Regarding `COc1ccc(-c2cccc(NC(=O)c3ccc(C#N)cc3)c2)cc1CN1CCCC1.O=C(O)C(F)(F)F`, the Inhibition with Plasmodium falciparum [1] turned out to be 98%; in the assay with Plasmodium falciparum [2], 15%; in the assay with HepG2 it was 30%.

For the compound `Cl.Oc1cc(Nc2ccnc3ccc(I)cc23)c(F)cc1Cl`, the Inhibition in the assay with Plasmodium falciparum [1] was 95%; in the assay with Plasmodium falciparum [2], 13%; with HepG2, 20%.

As to `CCCNCc1ccc(-c2ccc(CN(CCOC)C(=O)c3ccc([N+](=O)[O-])c(C)c3)cc2)nc1.O=C(O)C(F)(F)F`, the Inhibition turned out to be 97% in the assay with Plasmodium falciparum [1], 23% with Plasmodium falciparum [2] and 2% with HepG2.

Regarding `COc1cccc(OC)c1CN1CCC(N(C)CCCCCCCCN2CCC(OC(=O)Nc3ccccc3-c3ccccc3)CC2)CC1`, the results for the Inhibition with Plasmodium falciparum [1], in the assay with Plasmodium falciparum [2] and in the assay on HepG2 were 99%, 100% and 100%, respectively.

For `COc1ccc2nc(NC(N)=NC(=O)Nc3ccccc3)nc(C)c2c1`, the Inhibition in the assay on Plasmodium falciparum [1] came to 90%; in the assay on Plasmodium falciparum [2], 15%; with HepG2 it was 3%.

For `Nc1c(Cl)cc(C(O)CNCCCCCCOCCc2ccc(O)cc2)cc1Cl.O=C(O)/C=C/C(=O)O` (stereo not given), the Inhibition stood at 97% in the assay with Plasmodium falciparum [1], 97% in the assay with Plasmodium falciparum [2] and 13% with HepG2.

With `CN1CCN(c2ccnc3ccc(NC(=O)Nc4ccc(-c5ccncc5)c(C(F)(F)F)c4)cc23)CC1`, the results for the Inhibition in the assay on Plasmodium falciparum [1], in the assay on Plasmodium falciparum [2] and in the assay on HepG2 were 99%, 99% and 12%, respectively.

`Cc1cc(-c2ccc3c(c2)CCN(CCC2CCC(NC(=O)/C=C/c4ccc(F)cc4)CC2)CC3)on1.Cl` (stereo not given): the values for the Inhibition in the assay on Plasmodium falciparum [1], in the assay on Plasmodium falciparum [2] and with HepG2 were 98%, 47% and 29%, respectively.

With `Cc1cc(NCCC(=O)NCCc2ccccc2)nc(NCCc2ccc(F)cc2)n1.O=C(O)C(F)(F)F`, the Inhibition turned out to be 92% in the assay with Plasmodium falciparum [1], 7% in the assay with Plasmodium falciparum [2] and 0% with HepG2.

`CCOC(=O)c1ccc(NC(=O)Nc2ccc(-c3ccc(-c4nc5cc(C(F)(F)F)ccc5[nH]4)cc3)cc2)cc1`: the Inhibition came to 100% in the assay with Plasmodium falciparum [1], 52% in the assay with Plasmodium falciparum [2] and 20% with HepG2.

With `Cl.N#Cc1ccc2c(c1)CCN(CCC1CCC(NC(=O)c3ccc(-c4ccccc4)s3)CC1)CC2` (stereo not given), the Inhibition in the assay on Plasmodium falciparum [1] is on record as 99%; in the assay on Plasmodium falciparum [2], 36%; in the assay on HepG2, 6%.

Regarding `NC1=NC(c2ccccc2)(c2ccccc2)C(=O)N1Cc1ccccc1Br.O=CO`, the Inhibition came out at 93% with Plasmodium falciparum [1], 38% with Plasmodium falciparum [2] and 36% in the assay on HepG2.

With `CCOC(=O)c1ccc(-n2c(C)cc(C=C3SC(=Nc4ccccc4)N(C4CCCC4)C3=O)c2C)cc1`, the Inhibition turned out to be 98% with Plasmodium falciparum [1], 61% in the assay on Plasmodium falciparum [2] and 2% with HepG2.

As usually defined, the Inhibition is the percentage by which the read-out fell short of the control.
